This is an account of results in PubChem BioAssay (NCATS).

Test [1] can be described thus: Primary qHTS to identify inhibitors of SARS-CoV-2 cell entry (AID 1645846; calls by dose curve; also: nearly all actives have a fitted effect of over 45% in size). The settings on record: activity change, negative = inhibition: at 57.1 µM (top of the series) unless noted. The procedure, abridged: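 Luminescence readout (Bright-Glo luciferase) 48 h after pseudoparticle addition. HEK293-ACE2 cells, 1500/well; compound pre-incubation 1 h; Normalized to spike PP and bald PP.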
Background: qHTS replaces the single test concentration by a dilution series.

The nature of test [2]: Primary qHTS for inhibitors of nuclear receptor binding SET domain protein 2 (NSD2) in an isogenic RCH-ACV NSD2 p.E1099K mutant (9B) (AID 1645876). Also: nearly all actives have a fitted effect of over 70% in size. Also: potency is read from the fitted curve at half-maximal effect.
A short description of test [3]: Primary qHTS for inhibitors of nuclear receptor binding SET domain protein 2 (NSD2) in an RCH-ACV wild type WT cells (2C) (AID 1645877). Also: nearly all actives have a fitted effect of over 70% in size. Also: potency is read from the fitted curve at half-maximal effect.
A further test addresses Papain (Carica papaya) (UniProt P00784). Description: Primary qHTS assay for inhibitors of the protease papain (AID 1645873).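 Also: papain turnover of Z-FR-AMC read as the AMC fluorescence gain over 10 min; % is scaled to controls: 0 for no effect and ±100 for the full control effect.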
The nature of test [4]: VSVG counterscreen qHTS to identify inhibitors of SARS-CoV-2 cell entry (AID 1645847; calls by dose curve; also: potency is read from the fitted curve at half-maximal effect; nearly all actives have a fitted effect of over 65% in size). The procedure, abridged: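 HEK293-ACE2 cells (Expi293F stably expressing human ACE2) were pretreated with compound for 1 h at 37 °C, then infected with MLV-based VSV-G pseudotyped particles for 48 h. Luciferase luminescence was normalized to VSV-G PP and bald PP wells.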
(Counterscreens check selectivity or assay interference.)

In test [5] the target is N-terminal Xaa-Pro-Lys N-methyltransferase 1 (Homo sapiens) (UniProt Q9BV86). Description: Confirmatory qHTS for Inhibitors of N-terminal methyltransferase 1 (NTMT1): MTaseGlo Assay (AID 1645874).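 Also: luminescence from SAH made as NTMT1 methylates SPKRIA peptide using SAM; 0% = DMSO control and -100% = no-enzyme control; nearly all actives have a fitted effect of over 65% in size.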 The source says: Assay Submitter (PI): Rong Huang Ph.D.
Purdue University, West Lafayette, IN 47907
The N-terminal methytransferase 1 is the first methyltransferase that methylates protein alpha-N-amines and plays an important role in regulating cell mitosis, chromatin interactions and DNA repair. It is observed to be over-expressed in various cancer patient tissues like malignant melanoma and colorectal cancer tissues. Knockdown of NTMT1 in cancer cells causes cell mitotic defects and enhances sensitivity to DNA damaging chemotherapeutics. […] These critical cellular processes in which NTMT1 is implicated, coupled with emerging links to cellular dysfunction, strengthen the inference that NTMT1 is a compelling novel anticancer target. […] To address this unmet need, a panel of assay is created and established to enable quantitative high-throughput screening (qHTS) for novel, potent, and selective small molecule NTMT1 inhibitors. […]
MTaseGlo Assay is a luminescence screen that measure the activity of methyltransferases based on the reaction product S-adenosyl homocysteine (SAH). […]
8; Reagent; 5 uL; Dispense 5 uL of 1x MTase-Glo Detection Solution (R) to allow for ADP to be converted to ATP which was then detected with a luciferase reaction. […]
11; Detection; Luminescence; Plates were read on ViewLux detector (PerkinElmer). […]

Test [6] has as its target Catechol O-methyltransferase (Homo sapiens) (UniProt P21964). Description: Confirmatory Screen for Target Class Profiling of Small Molecule Inhibitors of Methyltransferases (AID 1745852). The settings on record: MTase-Glo luminescence, SAH detection, recombinant enzyme; measured here: COMT max response; stronger effect = lower value.
Test [7] concerns the target Rap guanine nucleotide exchange factor 3 (Homo sapiens) (UniProt O95398). Briefly: Confirmatory qHTS for agonist of cAMP-regulated guanine nucleotide exchange factor 3 (EPAC1) (AID 1645881).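 Also: EPAC1 catalysed release of BODIPY-GDP from Rap1B seen as fluorescence loss; 100% = effect of cAMP agonist control; nearly all actives have a fitted effect of over 75% in size.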
The target of test [8] is Rap guanine nucleotide exchange factor 4 (Homo sapiens) (UniProt Q8WZA2). Description: Confirmatory qHTS for agonist of cAMP-regulated guanine nucleotide exchange factor 4 (EPAC2) (AID 1645884).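 Also: nucleotide exchange releases bodipy-GDP from Rap1 and this lowers its fluorescence; % is scaled to controls: 0 for no effect and ±100 for the full control effect; nearly all actives have a fitted effect of over 65% in size.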

Several values for one entry are separate records, joined by “and”; a condition that tells them apart may be missing. Identical values can stand only once. Inconclusive results are not listed. Activity calls are given as the source filed them. Unless noted, calls follow the shape of the dose curve; as a rule, active = well fitted curve in the direction sought with a large enough effect; inconclusive = small, poorly fitted or top-dose-only effect, or another doubt; inactive = no such curve, though single readings can be large; an effect the other way counts as inactive or inconclusive.

Chain of Papain (Carica papaya) (P00784 whole entry, looked up): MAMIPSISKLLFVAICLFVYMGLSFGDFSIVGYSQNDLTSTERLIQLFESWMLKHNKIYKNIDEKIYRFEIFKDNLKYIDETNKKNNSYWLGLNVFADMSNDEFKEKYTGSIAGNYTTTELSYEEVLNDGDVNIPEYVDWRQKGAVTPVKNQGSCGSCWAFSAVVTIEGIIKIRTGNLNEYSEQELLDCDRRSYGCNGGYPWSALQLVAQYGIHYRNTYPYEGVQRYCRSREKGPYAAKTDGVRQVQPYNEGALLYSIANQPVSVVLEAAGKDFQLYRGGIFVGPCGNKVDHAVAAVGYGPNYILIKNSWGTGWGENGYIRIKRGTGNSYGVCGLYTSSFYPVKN
Chain of N-terminal Xaa-Pro-Lys N-methyltransferase 1 (Homo sapiens) (Q9BV86 whole entry, looked up): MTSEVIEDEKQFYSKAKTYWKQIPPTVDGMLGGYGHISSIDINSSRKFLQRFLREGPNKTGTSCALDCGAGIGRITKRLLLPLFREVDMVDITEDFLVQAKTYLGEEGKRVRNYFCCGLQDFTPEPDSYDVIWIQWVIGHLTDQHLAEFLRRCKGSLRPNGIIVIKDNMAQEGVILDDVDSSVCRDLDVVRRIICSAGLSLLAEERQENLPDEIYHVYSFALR
Chain of Rap guanine nucleotide exchange factor 3 (Homo sapiens) (O95398 whole entry, looked up): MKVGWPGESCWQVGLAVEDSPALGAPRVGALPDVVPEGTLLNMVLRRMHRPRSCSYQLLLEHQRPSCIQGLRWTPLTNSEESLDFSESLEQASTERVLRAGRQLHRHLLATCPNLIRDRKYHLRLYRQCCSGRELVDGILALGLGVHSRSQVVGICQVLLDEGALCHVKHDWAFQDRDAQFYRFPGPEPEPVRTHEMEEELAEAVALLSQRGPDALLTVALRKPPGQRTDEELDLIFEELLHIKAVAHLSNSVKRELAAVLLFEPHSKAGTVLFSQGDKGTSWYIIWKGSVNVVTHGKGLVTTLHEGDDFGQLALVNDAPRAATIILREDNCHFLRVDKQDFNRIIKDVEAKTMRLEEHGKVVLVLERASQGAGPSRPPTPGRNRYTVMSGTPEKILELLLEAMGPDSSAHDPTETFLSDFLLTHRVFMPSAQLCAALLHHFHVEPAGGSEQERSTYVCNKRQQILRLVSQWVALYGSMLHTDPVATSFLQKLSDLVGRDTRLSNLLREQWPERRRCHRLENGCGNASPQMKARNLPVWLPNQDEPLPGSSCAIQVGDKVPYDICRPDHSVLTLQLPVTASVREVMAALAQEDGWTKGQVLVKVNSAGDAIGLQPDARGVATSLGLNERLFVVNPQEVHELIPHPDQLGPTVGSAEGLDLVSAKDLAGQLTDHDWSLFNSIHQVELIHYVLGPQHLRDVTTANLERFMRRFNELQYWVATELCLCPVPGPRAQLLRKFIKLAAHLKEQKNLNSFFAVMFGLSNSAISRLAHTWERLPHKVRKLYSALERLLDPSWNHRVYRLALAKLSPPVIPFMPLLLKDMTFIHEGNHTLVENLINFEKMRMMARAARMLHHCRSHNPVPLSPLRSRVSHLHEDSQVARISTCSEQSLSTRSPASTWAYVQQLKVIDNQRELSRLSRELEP
Chain of Rap guanine nucleotide exchange factor 4 (Homo sapiens) (Q8WZA2 whole entry, looked up): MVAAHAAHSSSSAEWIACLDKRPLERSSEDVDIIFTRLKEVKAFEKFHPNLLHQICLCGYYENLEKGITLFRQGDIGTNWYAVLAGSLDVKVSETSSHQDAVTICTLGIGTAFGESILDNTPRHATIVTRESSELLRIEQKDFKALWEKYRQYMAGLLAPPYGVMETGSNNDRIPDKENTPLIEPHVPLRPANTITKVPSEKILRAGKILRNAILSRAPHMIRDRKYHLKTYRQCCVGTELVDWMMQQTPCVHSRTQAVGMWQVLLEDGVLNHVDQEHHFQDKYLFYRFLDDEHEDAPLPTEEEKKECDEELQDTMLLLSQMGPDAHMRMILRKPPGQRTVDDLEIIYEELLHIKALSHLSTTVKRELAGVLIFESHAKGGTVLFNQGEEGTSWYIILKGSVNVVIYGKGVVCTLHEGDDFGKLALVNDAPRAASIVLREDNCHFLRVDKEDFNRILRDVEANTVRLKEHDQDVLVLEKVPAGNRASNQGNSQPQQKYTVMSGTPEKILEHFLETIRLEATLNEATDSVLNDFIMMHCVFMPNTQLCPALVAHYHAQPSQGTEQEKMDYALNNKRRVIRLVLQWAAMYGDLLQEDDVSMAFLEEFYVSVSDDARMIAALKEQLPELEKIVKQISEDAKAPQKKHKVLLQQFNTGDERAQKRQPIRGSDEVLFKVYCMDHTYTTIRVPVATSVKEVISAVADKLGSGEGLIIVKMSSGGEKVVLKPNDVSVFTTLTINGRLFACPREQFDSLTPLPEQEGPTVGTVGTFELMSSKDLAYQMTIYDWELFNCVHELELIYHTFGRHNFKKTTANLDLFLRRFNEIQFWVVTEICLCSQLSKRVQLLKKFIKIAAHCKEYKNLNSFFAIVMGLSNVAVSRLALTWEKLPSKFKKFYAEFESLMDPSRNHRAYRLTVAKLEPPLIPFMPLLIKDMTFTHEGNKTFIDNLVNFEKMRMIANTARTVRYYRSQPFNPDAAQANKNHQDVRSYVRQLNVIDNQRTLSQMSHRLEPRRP
Chain of Catechol O-methyltransferase (Homo sapiens) (P21964 whole entry, looked up): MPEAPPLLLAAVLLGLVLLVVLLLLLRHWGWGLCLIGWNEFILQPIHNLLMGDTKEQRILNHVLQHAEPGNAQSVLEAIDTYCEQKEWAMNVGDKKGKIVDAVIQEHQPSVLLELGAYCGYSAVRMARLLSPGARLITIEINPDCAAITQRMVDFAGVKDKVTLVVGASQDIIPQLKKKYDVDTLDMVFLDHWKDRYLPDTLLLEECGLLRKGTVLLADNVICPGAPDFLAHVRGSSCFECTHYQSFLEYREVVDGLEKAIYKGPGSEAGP

As to `Oc1ccc(Cl)cc1`, the activity change, negative = inhibition in test [1] is -1.58%. Besides, the Potency entry in test [2] and in test [3] was “inactive” in each case. `C=CCC1(C(C)CC)C(=O)NC(=O)NC1=O` (centres undefined): the activity change, negative = inhibition in test [1] is -17.9%. Besides, the Potency result in [2] and in test [3] was “inactive” in each case. On to `C[C@]12CC[C@H]3[C@@H](CCC4=CC(=O)CC[C@@H]43)[C@@H]1CC[C@@H]2OC(=O)CCc1ccco1`, for which the Potency entry in test [1] is “inactive”. For the same molecule, the Potency in test [2] is 23.7 µM (active). As to `C=C(C)[C@H]1CN[C@H](C(=O)O)[C@H]1CC(=O)O`, the Potency result in test [1], in [2] and in test [3] was “inactive” throughout. For the same molecule, the outcome with Papain (Carica papaya) is “inactive”. Turning to `COc1cccc2c1C(=O)c1c(O)c3c(c(O)c1C2=O)C[C@@](O)(C(=O)CO)C[C@@H]3O[C@H]1C[C@H](N)[C@@H](O)[C@H](C)O1`, the activity change, negative = inhibition in test [1] is -93.2% and -92.9%. In addition, the Potency in [4] was 0.0961 µM (active). Consider `COC1CC(=C(c2cccs2)c2cccs2)C[N+](C)(C)C1` (centres undefined), for which the activity change, negative = inhibition in test [1] is -29.5%. For the same molecule, in test [3], the Potency is 15 µM (active). For the molecule `CCCCCCC(=O)CCCCCC/C=C/C[C@@H](O)[C@H](O)[C@@](N)(CO)C(=O)O`, the Potency entry in test [2] and in [3] was “inactive” in each case. Turning to `CC(C)OC(=O)OCOP(=O)(CO[C@H](C)Cn1cnc2c(N)ncnc21)OCOC(=O)OC(C)C`, the Potency in [4] is 0.0192 µM (active). In the case of `C[C@H](N)C(=O)c1ccccc1`, the outcome in test [5] is “inactive”. In addition, the Potency entry in [2] and in test [3] was “inactive” in each case.

In the case of `CCCCCCNC(=O)n1cc(F)c(=O)[nH]c1=O`, the Potency in test [4] is 5.41 µM (active). For the molecule `Cc1c(C)c2c(c(C)c1O)CCC(C)(COc1ccc(CC3SC(=O)NC3=O)cc1)O2` (centres undefined), in [4], the Potency was 24.1 µM (active).

Regarding `CCN[C@H](C)Cc1cccc(C(F)(F)F)c1`, the Potency entry in test [2] was “inactive”. On to `CCCCCCCCCC(=O)O[C@H]1CC[C@H]2[C@@H]3CCC4=CC(=O)CC[C@@H]4[C@H]3CC[C@]12C`, for which the Potency entry in [2] and in test [3] was “inactive” each time. With `CCC(C)(C)c1ccc(O)cc1`, the Potency result in test [2] was “inactive”. Regarding `CN(C)CCc1c[nH]c2cccc(OP(=O)(O)O)c12`, the Potency result in test [2] and in test [3] was “inactive” each time.

In the case of `O=c1[nH]oc2c1CCNC2`, the outcome in the test with Papain (Carica papaya) was “inactive”. Further, the Potency entry in [2] and in test [3] was “inactive” in each case. With `Oc1ccc(Cl)c2cccnc12`, the Potency in test [4] was 3.04 µM (active).

In the case of `O=C(O)c1ccc(=O)[nH]c1`, the Potency result in test [2] and in test [3] was “inactive” in each case.

As to `NCCc1ccc(O)cc1`, in the test with Papain (Carica papaya), the outcome was “inactive”. The Potency result in test [2] was “inactive”. In test [6], the activity is -7.57%. For the molecule `CCOc1ccc2nc3cc(N)ccc3c(N)c2c1`, in test [4], the Potency is 21.5 µM (active). For the molecule `C[C@]12Cc3cn[nH]c3C[C@@H]1CC[C@@H]1[C@@H]2CC[C@@]2(C)[C@H]1CC[C@]2(C)O`, in [1], the activity change, negative = inhibition was -13.6%. In [3], the Potency result was “inactive”. With `COc1c2c(cc3c1OCO3)CCN(C)C2`, the Potency result in test [2] and in test [3] was “inactive” in each case.

In the case of `O=C(CCCN1CCC2(CC1)C(=O)NCN2c1ccccc1)c1ccc(F)cc1`, the outcome in the test with Papain (Carica papaya) is “inactive”. For the molecule `CNCC(=O)c1ccc(O)c(O)c1`, the Potency entry in [2] is “inactive”.

`CC(C)(C)NCC(O)c1cc(Cl)c(N)c(C(F)(F)F)c1` (centres undefined): the Potency result in [2] and in test [3] was “inactive” each time. With `Nc1ccn([C@@H]2O[C@H](CO)[C@@H](O)C2O)c(=O)n1` (some centres undefined), the Potency in [4] was 4.82 µM (active). On the same count and under the same terms, then `CC(C)=CCC/C(C)=C/CC/C(C)=C/CCC(=O)OC/C=C(\C)CCC=C(C)C`, with 1.08 µM (active); and `O=C1CN(/N=C/c2ccc([N+](=O)[O-])o2)C(=O)N1`, with 1.92 µM (active). Regarding `CCN(CCO)CCn1c(Cc2ccccc2)nc2c1c(=O)n(C)c(=O)n2C`, the Potency entry in test [2] and in test [3] was “inactive” throughout. On to `CCN(CC)C(C)CN1c2ccccc2Sc2ccccc21` (centres undefined), for which the Potency in [4] is 0.341 µM (active). Take `CC(C)N(CCC(C(N)=O)(c1ccccc1)c1ccccn1)C(C)C` (centres undefined): the outcome in the test with Papain (Carica papaya) is “inactive”. Also, the Potency entry in test [2] and in [3] was “inactive” throughout. For `COC(=O)C1=C(C)NC(C)=C(C(=O)OCC(C)=O)C1c1ccccc1[N+](=O)[O-]` (centres undefined), in test [4], the Potency is 8.57 µM (active).

As to `Nc1nc2[nH]cc(CCc3ccc(C(=O)N[C@@H](CCC(=O)O)C(=O)O)cc3)c2c(=O)[nH]1`, in test [4], the Potency was 1.71 µM (active). Consider `O=C1OC(CCN2CCCCC2)OC1(c1ccccc1)c1ccccc1` (centres undefined), for which the figures for the Potency in test [2] and in test [3] were 8.41 µM (active) and 13.3 µM (active), respectively. In the case of `ClCCN1CCCC1`, the Potency result in test [2] and in [3] was “inactive” in each case. As to `C[C@]12CC[C@@H]3c4ccc(OC(=O)N(CCCl)CCCl)cc4CC[C@H]3[C@@H]1CC[C@@H]2O`, the Potency entry in test [1] was “inactive”. The outcome in test [7] and in test [8] was “inactive” throughout. `COC(=O)[C@@H](N)CCCN/C(N)=N/[N+](=O)[O-]`: the Potency entry in test [2] and in test [3] was “inactive” each time. `C[C@]12CCC(=O)C=C1CC[C@@H]1[C@@H]2CC[C@@]2(C)[C@H]1CC[C@]2(C)O`: in [5], the outcome is “inactive”. Moreover, in [2], the Potency is 23.7 µM (active). As for `CC(=O)OCC1=C(C(=O)O)N2C(=O)[C@@H](N)[C@H]2SC1`, the Potency entry in [2] and in test [3] was “inactive” throughout.

Consider `Cc1ccc(Nc2nccc(N(C)c3ccc4c(C)n(C)nc4c3)n2)cc1S(N)(=O)=O`, for which the Potency in test [4] is 12.1 µM (active). Take `COc1cccc2c1C(=O)c1c(O)c3c(c(O)c1C2=O)C[C@@](O)(C(=O)CO)CC3OC1CC(N2CCOC(OC)C2)C(O)C(C)O1` (some centres undefined): the figures for the Potency in test [4], in test [2] and in test [3] were 0.0482 µM (active), 0.0047 µM (active) and 0.0033 µM (active), respectively. For `O=C1CN=C(c2ccccc2)c2cc([N+](=O)[O-])ccc2N1`, the Potency entry in test [2] was “inactive”. Consider `Cc1nc2ccc(CN(C)c3ccc(C(=O)N[C@@H](CCC(=O)O)C(=O)O)s3)cc2c(=O)[nH]1`, for which the Potency in [4] was 0.304 µM (active).

As to `CN1CCC(O)(c2ccc(F)cc2)C(C(=O)c2ccc(F)cc2)C1` (centres undefined), the Potency result in [2] and in test [3] was “inactive” throughout. Regarding `C[C@]12CC[C@H]3[C@@H](CCC4=CC(=O)CC[C@@H]43)[C@@H]1CC[C@@H]2OC(=O)CCC1CCCCC1`, the Potency was 23.7 µM (active) in [2] and 18.8 µM (active) in [3]. For `CC1(C)C(C=C(Cl)Cl)C1C(=O)OC(C#N)c1cccc(Oc2ccccc2)c1` (centres undefined) the same measures were “inactive” and “inactive”. On the same counts, the results for `CCC1(CC)C(=O)C=CNC1=O` are “inactive” and “inactive”.

`c1ccc(CN2CCNCC2)cc1`: the Potency result in test [2] and in test [3] was “inactive” throughout. On to `Nc1nc(N)nc(NC2CC2)n1`, for which the Potency result in [2] and in test [3] was “inactive” each time. On to `CC(Cc1ccccc1)NCCn1cnc2c1c(=O)n(C)c(=O)n2C` (centres undefined), for which the Potency result in [2] and in test [3] was “inactive” throughout. As for `CC(C)=CC1C(C(=O)OCN2C(=O)C3=C(CCCC3)C2=O)C1(C)C` (centres undefined), the Potency result in [2] and in test [3] was “inactive” each time. Turning to `C[N+]1(CCF)[C@@H]2CC[C@H]1CC(OC(=O)C(O)(c1ccccc1)c1ccccc1)C2` (some centres undefined), the Potency entry in [2] and in test [3] was “inactive” throughout. With `CCCOC(=O)c1cncn1C(C)c1ccccc1` (centres undefined), the Potency result in test [2] and in test [3] was “inactive” throughout. On to `CCCN(CCC)C(=O)Cc1c(-c2ccc(Cl)cc2)nc2ccc(Cl)cn12`, for which the Potency entry in test [2] and in test [3] was “inactive” throughout. With `COC(=O)C(Cl)C(=O)OC`, the Potency entry in test [2] and in test [3] was “inactive” in each case.

Take `COc1cc(OC)c(OC)cc1C=O`: the Potency entry in test [2] and in test [3] was “inactive” each time.
